Results on 69 sequences are retold here after PubChem BioAssay AID1508600 (Functional Genomics Laboratory (NCATS/FGL), 2020).

Out of some 53,000 sequences screened, about 3,700 (7%) were called active. Only a selection was taken, and actives are over-represented in it overall. Values without a mark were called inactive.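 The calls were made as follows: active = gene knockdowns whose robust z-score for IL-1 alpha signal is at least 2 or at most -2, so actives lie on both sides; inactive = the rest.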

This assay is described as follows: Components of the Cytosolic LPS Sensing Pathway: Gene Identification via Genome-wide siRNA Screen.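 Also: robust z of the log signal after scaling to non-targeting control siRNA wells of the plate.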 The settings on record: RAW264.7 macrophages, IL-1a HTRF, actives lie on both sides, screened at 100 nM (by protocol), cells primed 5 h with Pam3CSK4 first. Put shortly:
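RAW264.7 mouse macrophages reverse-transfected with single siRNAs (100 nM final) for 48h, primed with Pam3CSK4 for 5 hours, then transfected with LipidA for 24 hour. Supernatant IL-1a read by HTRF; values normalized to negative-control median, log-transformed robust z-scores.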
With CCAUUUAUGGGUUUUCUCUTT against Taar7b, the z-score is 0.12.

As for GGAACAAGUGGCUGAAGAUTT against Cyp11b2, the z-score is 0.566.

With CGCAGCAGGAAUCAGGAAUTT against Tsr1, the z-score is 0.222.

Take GCCCUAUCUACCAUAACACTT against Dok3: the z-score was -2.11 (active).

As to CCUAGCAUGUUUCUUGCUATT against Rnft2, the z-score is 0.46.

Turning to CGGAAAAGAUCCCUAUUGUTT against Adam5, the z-score is 0.373.

With GGAUUACAGGCAUUUGGUUTT against Hmgn1, the z-score is 3.01 (active).

Turning to GGCCUUGAAAGCCAUUGGUTT against Kmo, the z-score was -0.728.

Consider GCUAUUUUCGUCACUUUCUTT against Tssk1, for which the z-score was 0.494.

Turning to GGUCACUGCUAAAGCCUGATT against Stoml3, the z-score is 0.864.

In the case of GCGCACAACAGACUUCUAUTT against Epm2a, the z-score is 0.0628.

Regarding GCUACGUUUUUUACCUCCATT against Bak1, the z-score was 0.0106.

On to CCCUGGUGACUACGAGAAUTT against Chrna4, for which the z-score is -0.462.

Take GGAUUUAAGUGCCCGGUAUTT against Znrf2: the z-score is 1.34.

In the case of GCUGUUGCUGGCUAUUCUGTT against Eef2kmt, the z-score was -2.3 (active).

Consider GGAGAUCAUGCUCAAGAACTT against Dgke, for which the z-score is 0.176.

On to GGCAUCUGACGAUAAUGAUTT against Lman2l, for which the z-score is -0.337.

As for GAUGCGGCUCCUUGGAAUUTT against Slc51b, the z-score is 2.38 (active).

Take GCCAAAAGUCGAGCACCUCTT against Lrrc8d: the z-score was 0.43.

In the case of GCGGCAACAUUCAAAGUGGTT against Itgb2l, the z-score is -1.94.

Regarding GGAUGAUGCCCGAAAGAACTT against Zfp536, the z-score was -4.55 (active).

For the sequence GGCCAAGAAUGAUCGUUCUTT against Gabrb3, the z-score was 0.00587.

Turning to CGUGAUGCUGUAAAUAGUUTT against AI606181, the z-score was -0.485.

As to GGACUGAGUCAGAUUUACATT against Foxn2, the z-score is -0.622.

Turning to GCGGCCUGUGAGAGUUUAUTT against Pcyt1a, the z-score was 3.4 (active).

GGAUUUUGCCUAAAAUACATT against Sephs1: the z-score is 0.179.

Turning to GGUAACUAUGAAGAGAUCATT against Neu2, the z-score was 0.312.

For GGGUGUGCAUUUGUACUACTT against Smad9, the z-score is 1.21.

With GCCACAUCGUAGACAAGUATT against Zfp41, the z-score is -2.71 (active).

On to GGAUUCAGGCUGGAAAAUATT against Clrn1, for which the z-score was -1.04.

On to GCAGAUAGAAGACUGGAAUTT against 1700024G13Rik, for which the z-score is 0.424.

Take CCUUUGAAAAAGCUUGCCATT against Tor1aip2: the z-score was 0.0385.

Turning to GGACGAUUCUUUUAUUUGATT against Fam78b, the z-score was -1.22.

Take CCUUCUAGACACCAUACCCTT against Pidd1: the z-score was 0.259.

Regarding CCGUAACCCAGAAAAUGUATT against Eva1a, the z-score was -2.01 (active).

Consider GCCAGGAUCCAUCAAUUCCTT against Olfr376, for which the z-score was -1.84.

With GGAUUUAGCCAUGGAUUUCTT against Zfp473, the z-score is -1.17.

As to GCCGAUCCAUUUUUGGCUCTT against Mlxip, the z-score was 0.86.

CCAUCCUAAGCAGAGUCACTT against Frg2f1: the z-score was -0.446.

GGGUACAAGCUUAUCAAUATT against Trpm6: the z-score was 4.91 (active).

In the case of GGCACAGUUCCUCAGUAUGTT against Hspbap1, the z-score is 1.76.

Take GGAAAUCUGAAGAAUCAAGTT against Zup1: the z-score was -0.621.

As for CCGGAUGUGCCUUGUCUACTT against Ckap5, the z-score is -1.58.

Consider GGACCAGAGUAACUUGAAUTT against Zfp128, for which the z-score is -0.66.

Regarding GGUUCUUGGUUUACAUAAGTT against Slc39a12, the z-score was -1.23.

In the case of GGAAAAUGUGAAACAGCUATT against Dhx40, the z-score was -0.873.

In the case of GGUUCCUACACGAAAGGAUTT against Eif2b4, the z-score was 0.14.

For GGCUUACAAAAAGUACAUCTT against Tpt1, the z-score was 4.36 (active).

Take GGAUUCAAGCAUCGGAUUGTT against Adamts6: the z-score is 1.11.

Turning to GGCAUUGAUCACUGACAGCTT against 9530077C05Rik, the z-score is 0.827.

Turning to GCCAAUGAAAGAGACGUAGTT against Fam81a, the z-score was -0.421.

In the case of GGAAAUGGAGAAAUAUGCATT against Plod3, the z-score is -0.167.

Regarding GGACUAUGAGCAGAUGAAGTT against Calcb, the z-score is -0.217.

GUGACUCCCAAACUCCUGATT against Olfr1180: the z-score was -1.81.

Take GGCUGUCUUCUGAUCAAUUTT against Adamts3: the z-score is 2.42 (active).

Consider GGAUGUCACAUGACAGUUUTT against Tmprss4, for which the z-score is 0.563.

With CCAAUUACCUGAAUAAAGCTT against Epb41l5, the z-score is 1.19.

Take GCAGCAUGGCAAAACCACATT against Zbtb12: the z-score was -0.265.

Consider GGACUAGUGUGAAAAAGGATT against Nsd1, for which the z-score was -2.87 (active).

Turning to GCCACUCCUAUGAGUGUUATT against Cdk18, the z-score is 0.236.

Take GUUUUACAAAUUCCUCCAUTT against Olfr1447: the z-score is 0.345.

With GAGCUUCUAAUUCACCCUATT against Abcc6, the z-score was 0.181.

Regarding GGAUCUUUUCCAAAGAAAUTT against Dusp10, the z-score is -0.409.

In the case of GGUACACUACAUGACUCAUTT against Sall4, the z-score was 2.35 (active).

For GCGUAUAGUUUCGAGAAAUTT against Mettl8, the z-score was 0.46.

In the case of GGAGCAAUCUGUUAAACUATT against Vash2, the z-score is 0.318.

With GCUGGUUAGACCCUUCCAATT against Hnf4g, the z-score was 3.56 (active).

Regarding CCAAAUUCAUUCUAGCUCGTT against Klf6, the z-score is -0.597.

GAUUUUCUUUGUUCAUCUCTT against Olfr727: the z-score was -0.535.
